NPC1 promoter act = qHTS Assay for NPC1 Promoter Activators. Huh7 NPC1 promoter luciferase reporter, 24 h. 320,000 compounds, 2.4% hits. Potency, µM (highest dose often 9.22 µM), inactives show at the top dose activation, actives largely listed as activators; further: % of control where 0% means no effect; nearly all actives have a fitted effect of over 60% in size
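In 1536-well qHTS, Huh7 cells harboring an NPC1 promoter–luciferase construct received compound for 24 h; activation was quantified by luminescence following luciferase reagent addition.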
SMN2 splice up = qHTS Assay for Enhancers of SMN2 Splice Variant Expression | Potency, µM (highest dose often 46.1 µM), for inactives: at the top dose activity change, positive = activation, hits mostly activators | 210,000 compounds, 2.8% hits | HEK293 SMN2-luciferase splicing reporter, luminescence, 30-36 h; further: % of control where 0% means no effect; nearly all actives have a fitted effect of over 55% in size
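HEK293 cells carry an SMN2 minigene-luciferase reporter in which exon 7 inclusion puts luciferase in frame. Cells were seeded at 2000 cells/well, attached for 10-12 hours, then exposed to compounds for 30-36 hours at 37C before ONE-Glo luminescence.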
KinaseGlo FLuc = Counterscreen for Luciferase (Kinase-Glo TM) Inhibition. AID 1379, 2008. Luciferin 4-monooxygenase (Photuris pensylvanica), Q27757. 200,000 compounds, 0.28% hits. Potency, µM (doses to about 38.3 µM), for the others: top-dose activity change, negative = inhibition, usual class: inhibitors. Kinase-Glo luciferase, ATP luminescence, 8 min; further: on the % scale 0 is the no-effect control and ±100 the full control effect; nearly all actives have a fitted effect of over 60% in size
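Luminescence was the read-out, taken after 8-minute incubation at ambient temperature. Luciferase turned over luciferin with 10 uM ATP in imidazole pH 7.2 buffer containing KCl, MgCl2, Tween 20 and BSA.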
Rab9 promoter act = qHTS Assay for Rab9 Promoter Activators | 320,000 compounds, 2.8% hits | Potency, µM (series often up to 9.22 µM), inactives show top-dose activation, negative = inhibition, usual class: activators | Huh7 Rab9 promoter-luciferase reporter, luminescence, 24 h | AID 485297, 2010; further: % of control where 0% means no effect; nearly all actives have a fitted effect of over 60% in size
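Quantitative HTS format; Huh7 Rab9-luciferase reporter cells (1500/well) receive compound 2 h post-plating, incubate 24 h at 37 °C, then get luciferase reagent for 10 min before luminescence reading.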
ELG1 genotoxic = qHTS screen for small molecules that induce genotoxicity in human embryonic kidney (HEK293T) cells expressing luciferase-tagged ELG1; AID 504466, 2011; 330,000 compounds, 1.3% hits; Potency, µM (titrated, usually from 46 µM), for the others: top-dose activity change, positive = activation, usual class: activators; HEK293T ELG1-luciferase reporter, luminescence, 16 h; further: % of control where 0% means no effect; nearly all actives have a fitted effect of over 60% in size
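Reporter readout depends on ELG1 protein level, which increases with genetic stress. After 16 hr compound exposure at 37 °C, luciferase activity was quantified using ONE-Glo.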
FLuc modulator = qHTS profiling assay for firefly luciferase inhibitor/activator using purifed enzyme and Km concentrations of substrates (counterscreen for miR-21 project) | purified FLuc, Km substrates, luminescence inhibition | 360,000 compounds, 6.9% hits | Potency, µM (highest dose often 57.5 µM), without a hit: at the top dose activity change, negative = inhibition, actives largely listed as inhibitors | Luciferin 4-monooxygenase (Photinus pyralis), P08659;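 further: plate controls were vehicle for no effect and reference inhibitor for full effect; nearly all actives have a fitted effect of over 55% in size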
Target sequence (P08659 whole entry, looked up): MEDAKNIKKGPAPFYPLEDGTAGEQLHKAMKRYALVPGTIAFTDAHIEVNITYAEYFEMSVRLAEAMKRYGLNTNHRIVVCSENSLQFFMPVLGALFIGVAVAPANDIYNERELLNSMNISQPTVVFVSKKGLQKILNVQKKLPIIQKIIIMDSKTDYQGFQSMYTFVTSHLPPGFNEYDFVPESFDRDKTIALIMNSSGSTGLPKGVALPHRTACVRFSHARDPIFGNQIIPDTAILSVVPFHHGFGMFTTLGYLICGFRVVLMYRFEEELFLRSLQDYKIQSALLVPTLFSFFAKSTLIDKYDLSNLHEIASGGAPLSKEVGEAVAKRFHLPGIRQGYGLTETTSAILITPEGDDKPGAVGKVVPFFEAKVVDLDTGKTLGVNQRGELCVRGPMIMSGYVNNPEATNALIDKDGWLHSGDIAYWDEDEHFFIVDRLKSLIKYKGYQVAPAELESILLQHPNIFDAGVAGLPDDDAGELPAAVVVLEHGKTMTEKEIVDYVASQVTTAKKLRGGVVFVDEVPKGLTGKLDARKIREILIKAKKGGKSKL
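Purified P. pyralis luciferase, 10 nM final, with Km-level 10 uM D-luciferin and 10 uM ATP in 50 mM Tris acetate pH 7.5, 10 mM Mg acetate, 0.01% Tween-20, 0.05% BSA; 6-point qHTS titration about 60 µM downward; luminescence read.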
* marks the source's active call; other numbers are inactive results; ? = inconclusive; nt = no result given; [ ] = remark or other dose. Compounds with a hit are over-represented: about 7.3% of the library has one in this group of screens. The call rests on the fitted dose curve; in most records, active means well fitted curve in the direction sought with a large enough effect; inconclusive means small, poorly fitted or top-dose-only effect, or another doubt; inactive means no such curve, though single readings can be large; an effect the other way counts as inactive or inconclusive. Potency means the concentration at half of the fitted maximal effect.

SMILES	NPC1 promoter act	SMN2 splice up	KinaseGlo FLuc	Rab9 promoter act	ELG1 genotoxic	FLuc modulator
Cc1ccc(NC(=O)c2oc3ccccc3c2NC(=O)c2ccc3c(c2)OCO3)cc1	1%	-11%	-4%	16%	5%	6.7µM*
N#CCC(=O)N/N=C/c1ccc(OC2CSC2)cc1	1%	5%	2%	8%	4%	-12%
COC(=O)c1ccccc1N=Nc1c(N)[nH][nH]c1=O	-2%	nt	nt	-4%	-8%	11µM*
Cc1ccc(NC(=O)c2nc(-c3ccncc3)no2)c(Cl)c1	nt	nt	nt	nt	nt	-2%
Cc1ccc(C)c(NC(=O)C2CCCN(c3nc4ccccc4s3)C2)c1 (configuration not stated)	nt	13%	nt	nt	nt	-16%
Cc1ccc(C(=O)Oc2ccc(-c3nccc(-c4ccccn4)n3)cc2)cc1	?	?	-1%	17%	10µM*	5%
Cc1ccc(Nc2nnc(SCC(=O)Nc3ncc(S(=O)(=O)c4ccc([N+](=O)[O-])cc4)s3)s2)cc1	21%	0%	-1%	18%	?	2.4µM*
O=C(Nc1nnc(S(=O)(=O)N2CCCc3ccccc32)s1)c1ccccc1Br	nt	nt	nt	nt	nt	6%
O=C(Nc1ccc2ccccc2c1)c1ccccc1F	0.5µM*	nt	nt	0.63µM*	2.6µM*	1.3µM*
Cc1cccc(NC(=O)c2ccc3c(c2)OCCO3)n1	1.4µM*	nt	nt	1.3µM*	?	9.5µM*
O=C(N/N=C/c1ccccc1OC(=O)c1ccc2c(c1)OCO2)c1cccc(F)c1	0%	-98%	0%	0%	?	2%
Cc1ccc(-c2csc(-c3cc4c([nH]c3=O)CC(c3ccccc3)CC4=O)n2)cc1 (configuration not stated)	nt	-6%	nt	nt	nt	1%
COc1ccc2cc3cc(C(=O)N4CC(C)CC(C)C4)oc3nc2c1 (configuration not stated)	23%	nt	nt	?	5%	?
NC(=O)c1ccc(NC(=O)COC(=O)/C=C/c2ccc3c(c2)OCO3)cc1	2%	nt	nt	3%	7%	12µM*
Cc1nn(CCC(=O)NCc2cccc(Br)c2)c(=O)c2nn(-c3ccccc3)c(C)c12	nt	nt	nt	nt	nt	-8%
CCC(=O)Nc1ccccc1-c1nc2ccccc2n(CC(=O)c2ccc(Cl)cc2)c1=O	nt	nt	nt	nt	nt	-7%
CC(C)Cn1c(=O)c2ccccc2n2c(CCC(=O)N3CCN(c4ccccc4)CC3)nnc12	nt	-13%	nt	nt	nt	-2%
COCCn1c(C)cc(C(=O)CSc2nnc(C)s2)c1C	nt	-58%	10µM*	nt	nt	1.7µM*
Cc1ccc(OCC(=O)Nc2cccc(C)n2)c(C)c1	?	23%	-13%	?	4.1µM*	4.3µM*
CC(/C=N/NC(=O)c1ccc2nc(C)[nH]c2c1)=C\c1ccccc1	2%	17%	-7%	-1%	-6%	8.5µM*
Clc1ccc(-c2nnc(C3CCCCC3)o2)cc1	24%	27%	14%	30%	?	?
Cc1ccc(C2C=NN(c3ccccc3)C2=O)cc1 (configuration not stated)	16%	nt	-3%	?	?	12µM*
CCOc1ccc(NC(=O)CNC(=O)c2nn(-c3ccc(OC)cc3)c(=O)c3ccccc23)cc1	-2%	nt	nt	-3%	-12%	0%
Clc1ccc(-c2ccc(SCc3ccccn3)nn2)cc1	2.2µM*	?	-1%	3.2µM*	?	?
C/C(=N\Nc1nc(-c2ccc(C)cc2)nc2ccccc12)c1ccc([N+](=O)[O-])cc1	0%	-20%	-3%	0%	-2%	-3%
COc1ccc2cc(C(=O)N/N=C/c3cc(OC)c(OC)c(OC)c3)[nH]c2c1	1%	nt	nt	-2%	-6%	6.7µM*
